Measured values taken from PubChem BioAssay (NCATS).
Results filed as inconclusive are left out. Where a call stands in place of a potency, no number is given. The source made the active and inactive calls. Calls come from the whole dose curve; as a rule, active = well fitted inhibition curve with a large enough effect; inconclusive = small, poorly fitted or top-dose-only effect; inactive = flat fitted curve, though single readings scatter.

Target: Calcium and integrin-binding protein 1 (Homo sapiens) (UniProt Q99828)
Test: Primary qHTS for Identification of Calcium Integrin Binding Protein 1 (CIB1) Competitor (AID 1508620)
Conditions: CIB1-GST / FITC-alphaIIb peptide fluorescence polarization; series mostly up to 57.7 µM
How it was run: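 CIB1-GST (1 uM final) and compound incubated 15 min at room temperature before adding FITC-alphaIIb peptide tracer (100 nM final). Competition for binding read by fluorescence polarization (ex 480, em 540) after another 15 min at room temperature.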
Potency is the fitted concentration of half-maximal effect.

Calcium and integrin-binding protein 1 (Homo sapiens), sequence (Q99828 whole entry, looked up): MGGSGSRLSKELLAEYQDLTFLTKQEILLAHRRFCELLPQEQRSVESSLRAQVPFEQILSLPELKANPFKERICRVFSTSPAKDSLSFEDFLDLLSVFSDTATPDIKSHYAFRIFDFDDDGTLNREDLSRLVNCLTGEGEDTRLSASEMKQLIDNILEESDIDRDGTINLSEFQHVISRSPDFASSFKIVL

With `C#C[C@]1(O)CC[C@@H]2[C@@H]3CCC4=CC(=O)CC[C@@H]4[C@H]3CC[C@@]21CC` as the compound, how does the Potency read?
The Potency was “inactive”.

How did the Potency turn out when `CC[C@]12C=CCN3CC[C@@]4(c5cc([C@@]6(C(=O)OC)C[C@H]7C[C@@H](C(C)(F)F)CN(Cc8c6[nH]c6ccccc86)C7)c(OC)cc5N(C)[C@H]4[C@@](O)(C(=O)OC)[C@H]1OC(C)=O)[C@@H]32` was run?
Its Potency is “inactive”.

With `COc1cc2c(cc1O)CCC1C2CC[C@@]2(C)C1CC[C@@H]2O` (stereo not given in full) as the compound, how does the Potency read?
Its Potency is “inactive”.

`CS[C@H]1SC[C@@H]2C(=O)N(C)[C@H](C(C)C)C(=O)OC[C@H](NC(=O)c3cnc4ccccc4n3)C(=O)N[C@H](C)C(=O)N(C)[C@@H]1C(=O)N(C)[C@H](C(C)C)C(=O)OC[C@H](NC(=O)c1cnc3ccccc3n1)C(=O)N[C@H](C)C(=O)N2C` was tested. Which Potency did it give?
Its Potency is “inactive”.

For `O=C(C=CC#Cc1cccc(NS(=O)(=O)c2ccccc2)c1)NO`, which Potency is on record?
Its Potency is “inactive”.

`CC(C)N(CC[C@H](c1ccccc1)c1cc(CO)ccc1O)C(C)C` was tested. Which Potency did it give?
Its Potency is “inactive”.

With `CC(=O)[C@]1(O)Cc2c(O)c3c(c(O)c2[C@@H](O[C@H]2C[C@H](N)[C@@H](O)[C@H](C)O2)C1)C(=O)c1ccccc1C3=O` as the compound, how does the Potency read?
The Potency was 24.1 µM (active).

`C[C@@]12C[C@@]3(O)O[C@@H](O1)[C@]1(COC(=O)c4ccccc4)[C@@H]3C[C@@]12O[C@@H]1O[C@H](CO)[C@@H](O)[C@H](O)[C@@H]1O` was tested. Which Potency did it give?
Its Potency is “inactive”.

For `CN[C@@H]1C[C@H]2O[C@@](C)([C@H]1OC)n1c3ccccc3c3c4c(c5c6ccccc6n2c5c31)C(=O)N[C@H]4O`, which Potency is on record?
Its Potency is “inactive”.

For `C=CC(=O)Nc1cccc(Nc2nc(NC3CCC(N(C)C)CC3)nc3c2ncn3C(C)C)c1` (stereo not given), which Potency is on record?
The Potency was “inactive”.
